# This is part of a sample that, as a whole, favours compounds with a hit. Of some 79,000 tested, about 15% had one in any assay. Unmarked numbers belong to inactive results. Activity calls are given as the source filed them. Cut-off read from the data, not from the text of the source: active = growth inhibition above about 70%; inactive = the rest.
# Tests used:
# [1] = NCI Yeast Anticancer Drug Screen. Data for the rad50 strain (AID 155);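 note: 0% = growth of vehicle-only cultures of the same strain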; conditions: S. cerevisiae rad50 strain growth inhibition; at 50.0 µM; active compounds read high
# How it was run: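 Inhibition values express reduced yeast growth in compound-treated cultures relative to vehicle-treated controls.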
# [2] = NCI Yeast Anticancer Drug Screen. Data for the mec2-1 strain (AID 157); conditions: S. cerevisiae mec2-1 strain, at 50.0 µM, active compounds read high
# How it was run: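 Vehicle-treated cultures served as reference for growth inhibition of compound-exposed mec2-1 yeast.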
# [3] = NCI Yeast Anticancer Drug Screen. Data for the sgs1 mgt1 strain (AID 161);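 note: 0% = growth of cultures given vehicle only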; conditions: S. cerevisiae sgs1 mgt1 strain, at 50.0 µM, active compounds read high
# How it was run: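 Inhibition of yeast growth, normalised to vehicle-treated controls, is reported for a strain bearing genetic alterations in DNA damage repair.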
# [4] = NCI Yeast Anticancer Drug Screen. Data for the cln2 rad14 strain (AID 165);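 note: 0% = growth equal to vehicle treated cultures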; conditions: S. cerevisiae cln2 rad14 strain, at 50.0 µM, active compounds read high
# How it was run: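 Each compound was tested on cln2 rad14 yeast. Inhibition of growth was calculated against vehicle-exposed controls.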
# [5] = NCI Yeast Anticancer Drug Screen. Data for the bub3 strain (AID 167); conditions: S. cerevisiae bub3 mutant strain, at 50.0 µM, active compounds read high
# How it was run: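 Steps: expose the mutant yeast strain to compound; grow alongside vehicle-treated cultures; measure growth; express inhibition against the vehicle cultures.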
# [6] = NCI Yeast Anticancer Drug Screen. Data for the mlh1 rad18 strain (AID 175); conditions: S. cerevisiae mlh1 rad18 strain growth inhibition; at 50.0 µM; active compounds read high
# How it was run: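 Vehicle-treated cultures served as the reference for growth inhibition in a yeast strain carrying DNA damage repair alterations exposed to each compound.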
SMILES,growth inhibition [1],growth inhibition [2],growth inhibition [3],growth inhibition [4],growth inhibition [5],growth inhibition [6]
CCOc1c(Cl)c(Cl)c(Cl)c(Cl)c1Cl,-9.8%,3.95%,-6.7%,9.3%,-2.9%,5.4%
CCOC(O)(NC(=O)C(C(F)(F)F)C(F)(F)F)C(F)(F)F (configuration not stated),6.05%,-18.1%,-33.4%,-9.45%,-12.4%,-26.9%
C[n+]1c2ccccc2c(CNC(CCC(N)=O)C(=O)O)c2ccccc21 (configuration not stated),83.3% (active),87.4% (active),80.6% (active),61.8%,73.3% (active),87.8% (active)
CCOC(=O)CC(CC(=O)OCC)(C(=O)OCC)C(=O)OCC,-2.2%,4.45%,8.55%,-57.2%,-17.3%,-1.95%
CC(=O)OCC1OC(OC(C)=O)C(NS(=O)(=O)c2ccc(C)cc2)C(OC(C)=O)C1OC(C)=O (configuration not stated),18.3%,4.25%,18.1%,17.8%,-3.65%,-4.65%
CCOC(=O)CCCCN(CC)CCCCC(=O)OCC,2.65%,-1.5%,11.1%,-2.25%,16.6%,-19.6%
ClCC#CCCl,19.4%,-10.9%,16.9%,4.3%,-7.4%,5.1%
Cc1cc(CC(N)C(=O)O)ccc1O (configuration not stated),-0.65%,7.05%,-6%,-6.85%,0.5%,-16.6%
COc1ccc(N/N=C(/c2ccccc2)c2noc(-c3ccccc3)n2)cc1,79.5% (active),92.2% (active),88.8% (active),89.3% (active),94.1% (active),92.6% (active)
CCCCN(CCCC)CC(O)c1cc(-c2cccc(I)c2)nc2c(Cl)cc(Cl)cc12 (configuration not stated),38.6%,4.4%,-4.75%,-11.1%,-6.15%,29.3%
NC12CC3CC(C1)CC(C(=O)O)(C3)C2,1.65%,3.05%,-2.75%,3.45%,6.7%,-7.1%
CC(=O)Oc1cc(I)cc(C(=O)O)c1,-10%,9.85%,-1.05%,-9.15%,3.3%,-10.4%
N=C(N)c1ccc(N=Nc2ccc(N)cc2N)cc1,7.4%,-3.75%,-7.45%,12.8%,-5.25%,-0.4%
CCOC(=O)C1CCN(S(=O)(=O)c2ccccc2)CC1,3.4%,-7.3%,11.8%,-38.1%,18.6%,-6.15%
S=C(N1CCN(c2cccc(Cl)c2)CC1)N1CCN(c2cccc(Cl)c2)CC1,-7.4%,13.7%,23%,9.6%,2.1%,12.7%
COC(=O)CC[C@@H](NC(=O)C(C)NC(=O)COC1C(O)C(COC(=O)CCCCCCCCCCNC(=O)c2ccc([N+](=O)[O-])c3[nH]c4cc(Br)ccc4c(=O)c23)OC(OCc2ccccc2)C1NC(C)=O)C(N)=O (some centres not stated),-14.5%,-10.7%,-17.6%,1.5%,-5.75%,-16.6%
O=C1C=CC(=O)C1,16%,-7.95%,3.15%,-0.3%,5.65%,-3.75%
O=C1c2ccccc2C2CC1c1ccccc12 (configuration not stated),6.35%,-1.6%,-1.7%,-7.7%,-16.4%,-5.4%
CCCCCN(CCCCC)CC(O)c1cccc2c1cc(Br)c1ccccc12 (configuration not stated),30.7%,1.55%,8.7%,8.45%,0.85%,14.7%

SMILES,growth inhibition [1],growth inhibition [2],growth inhibition [3],growth inhibition [4],growth inhibition [5],growth inhibition [6]
COC(=O)c1[nH]c(C)c(C(=O)OC)c1C,-8.5%,-27.7%,-3.1%,-5%,-13.2%,-12.8%
COc1ccc(-c2cc(=O)c3ccc(C)nc3[nH]2)cc1,-18.9%,-30.8%,-40.4%,-20.7%,-16.1%,-18.8%
COc1ccc(C(C)=C(C#N)C#N)cc1,18.9%,2.7%,-5.65%,16.1%,20.4%,13.1%
[Cl][Pt+2][Cl].[NH-]c1ccccc1F.[NH-]c1ccccc1F,11.2%,32.9%,-14.8%,15.8%,-26.9%,34.4%
C=CCON(C)c1ccc([N+](=O)[O-])cc1[N+](=O)[O-],15.3%,-0.9%,16.1%,-43.9%,-1.05%,13.8%
CC(=O)NC1=N/C(=C\c2ccc(Cl)cc2)C(=O)N1/C=C1\C(=O)Oc2ccccc2C1=O,50%,13.9%,24.9%,26%,49.7%,41.9%
C(=C/c1ccc2c(c1)OCO2)/c1ccccc1,-16.1%,10.3%,12.2%,-2.85%,11%,2.9%
CC(=O)C1CC2CCC1C2 (configuration not stated),10.4%,12.8%,-8.7%,-12.4%,1.25%,7.9%
NC(=S)n1nc(-c2ccccc2)c(N=Nc2ccccc2[N+](=O)[O-])c1-c1ccccc1,13.2%,2.5%,-3.15%,-35.6%,3.6%,9.45%
CC(=O)/C(C=Nc1c(C)n(C)n(-c2ccccc2)c1=O)=C(/C)O,24.6%,29%,28.1%,9.65%,24.9%,28.5%
Cc1cccc(NC(=S)NC2CCCCC2)c1,2.75%,11.7%,-3.1%,12.7%,7%,9.4%
O=C(c1ccc(Cl)s1)C(Cl)C(Cl)c1ccc(Cl)s1 (configuration not stated),-20.5%,-2.4%,1.2%,-12.4%,29.6%,-3.55%
CC(C)(C)CC(C)(C)Nc1ccc(C(N)=O)cc1,-2.35%,15.2%,-20.9%,-8.2%,7.7%,9.6%
CC(=O)OCC1OC(OC(C)=O)C(NC(=O)CNC(=O)OCc2ccccc2)C(OC(C)=O)C1OC(C)=O (configuration not stated),21.8%,2.8%,-16.9%,7.8%,-4.75%,4.35%
C=CC(C)n1cnc2c1c(=O)n(C)c(=O)n2C (configuration not stated),-5.1%,-9.35%,-11.2%,-35%,-5.4%,2.8%
Cc1ccc(C2OC(=O)C(=O)C2=O)cc1 (configuration not stated),-35.9%,-21.4%,-23.2%,-21.6%,-32%,-3.35%
COC(=O)c1ccccc1C1CN=NC12Cc1cccc(C)c1C2=O (configuration not stated),26.6%,20.2%,64.8%,43.1%,28.9%,52.6%
Nc1c(Br)cc(Br)cc1-c1cc(Br)cc(Br)c1N,3.65%,17%,10.4%,5.3%,13.4%,24.4%
